Assay outcomes from PubChem BioAssay.
Only some compounds are listed: those with a hit (about 15% of all), similar ones and a draw of the others.
RORg inh: inhibitors of mouse ROR gamma transcriptional activity; P51450; Drosophila S2 Gal4-RORgamma UAS-luciferase reporter, 20 h; Potency, µM (doses to about 53.6 µM), inactives show at the highest dose activity change, negative = inhibition, usual class: inhibitors; hit rate 5.4% among 310,000; AID 2551; also: nearly all actives have a fitted effect of over 60% in size
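In this cell-based reporter format, copper sulfate (700 uM final) drives Gal4–ROR gamma fusion expression from a metallothionein promoter in Drosophila Schneider cells; compounds preincubated 1 hr, reporter read after 20 hr at ambient temperature.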
ALOX12 inh: ALOX12 (human) lipoxygenase inhibition. purified 12hLO, xylenol orange hydroperoxide absorbance. Potency, µM (doses to about 108 µM), without a hit: at the top dose activity change, negative = inhibition, usual class: inhibitors. hit rate 1.1% among 580,000. AID 1671190
Target sequence (P18054 whole entry, looked up): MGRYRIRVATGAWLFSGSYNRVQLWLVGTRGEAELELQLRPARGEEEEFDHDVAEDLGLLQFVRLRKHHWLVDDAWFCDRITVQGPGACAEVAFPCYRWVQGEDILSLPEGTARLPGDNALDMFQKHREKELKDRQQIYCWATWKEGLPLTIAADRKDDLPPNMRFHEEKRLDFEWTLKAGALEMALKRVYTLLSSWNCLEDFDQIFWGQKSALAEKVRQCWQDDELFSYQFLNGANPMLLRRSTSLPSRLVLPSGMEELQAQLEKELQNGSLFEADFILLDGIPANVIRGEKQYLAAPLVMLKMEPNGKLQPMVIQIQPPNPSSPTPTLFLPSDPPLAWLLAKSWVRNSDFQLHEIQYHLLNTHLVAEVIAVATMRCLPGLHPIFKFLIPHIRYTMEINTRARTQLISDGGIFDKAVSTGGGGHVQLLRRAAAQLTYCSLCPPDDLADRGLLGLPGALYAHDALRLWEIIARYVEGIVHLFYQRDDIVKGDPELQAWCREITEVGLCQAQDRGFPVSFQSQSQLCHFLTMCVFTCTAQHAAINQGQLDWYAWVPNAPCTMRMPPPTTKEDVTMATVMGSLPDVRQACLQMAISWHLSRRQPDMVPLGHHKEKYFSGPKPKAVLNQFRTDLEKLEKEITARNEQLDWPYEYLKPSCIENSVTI
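Purified human 12hLO (150 nM final) in 25 mM Hepes, 0.01% Triton X-100, pH 7.0 was preincubated 15 min at room temperature with compound. Then 40 uM arachidonic acid was added, 30 min. Hydroperoxide was read by Fe-XO absorbance ratio 573/405 nm.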
TDP1 cell CPT: growth inhibition of DT40 Tdp1-/-;hTDP1 cells with camptothecin (screen for TDP1 inhibitors). hit rate 12% among 420,000. chicken DT40 Tdp1-/-;hTDP1 cells + 20 nM CPT, ATP luminescence, 48 h. Potency, µM (doses to about 46.2 µM), for inactives: at the highest dose activity change, negative = growth inhibition, most hits filed as inhibitors; also: nearly all actives have a fitted effect of over 55% in size
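Chicken DT40 Tdp1-/- cells stably complemented with human TDP1 were seeded at 400 cells/well in medium containing 20 nM camptothecin, exposed to pin-transferred compounds, and grown at 37 °C for at least 48 hr. Viability was read as ATP luminescence.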
ELG1 repair inh: inhibitors of ELG1-dependent DNA repair in HEK293T cells; HEK293T ELG1-luciferase reporter, luminescence, 16 h; DNA damage induced by 5-fluorouridine; Potency, µM (highest dose often 46.1 µM), inactives show at the top dose activity change, negative = inhibition, hits mostly inhibitors; hit rate 2.3% among 330,000; AID 504467; also: nearly all actives have a fitted effect of over 55% in size
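Cells (2,000 per well) received 5-fluorouridine plus test compound or DMSO and were incubated 16 hr at 37 °C, 5% CO2. Luciferase activity was read by luminescence 30 min after ONE-Glo addition; signal suppression marked inhibition of damage-induced ELG1 function.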
DT40 TDP1 no CPT: qHTS for Inhibitors of human tyrosyl-DNA phosphodiesterase 1 (TDP1): qHTS in cells in absence of CPT | DT40 Tdp1-/- hTDP1 cells, no CPT, ATP luminescence, 48 h | Potency, µM (titrated, usually from 46.2 µM), without a hit: at the highest dose activity change, negative = growth inhibition, usual class: inhibitors | hit rate 15% among 420,000 | AID 686978, 2013; also: nearly all actives have a fitted effect of over 55% in size
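Luminescent ATP content (CellTiter-Glo) served as the growth readout. Knockout chicken DT40 cells expressing human TDP1 were exposed to compounds without camptothecin for a minimum 48 hr at 37 °C.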
Gal4-VP16 FLuc: inhibits Gal4-VP16 luciferase reporter, ROR gamma counter-screen | Drosophila S2 Gal4-VP16 UAS-luciferase, luminescence, 20 h | Potency, µM (highest dose often 53.6 µM), for inactives: top-dose activity, negative = inhibition, actives largely listed as inhibitors | hit rate 3.5% among 310,000;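 also: Gal4-VP16 expression switched on by copper sulfate through the metallothionein promoter; nearly all actives have a fitted effect of over 50% in size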
Starred values were filed as active, the others as inactive; [ ] = remark or other dose. Calls follow the shape of the dose curve; as a rule, active = well fitted curve in the direction sought with a large enough effect; inconclusive = small, poorly fitted or top-dose-only effect, or another doubt; inactive = no such curve, though single readings can be large; an effect the other way counts as inactive or inconclusive. % is scaled to controls: 0 for no effect and ±100 for the full control effect; potency is read from the fitted curve at half-maximal effect.

Screening CCOc1cccc(C(=O)N(Cc2c(F)cccc2Cl)c2ccccn2)c1 returned ALOX12 inh 33.0%.
CCOC(=O)[C@@H]1[C@H]2COc3ccccc3[C@H]2N2C(=O)N(c3cccc(Cl)c3)C(=O)[C@@]12C was read as RORg inh 13.9%, TDP1 cell CPT inconclusive, ELG1 repair inh inconclusive, DT40 TDP1 no CPT inconclusive and Gal4-VP16 FLuc 7.4%.
`CS(=O)(=O)Nc1cccc(NC(=O)c2cccc3c(-c4cccnc4)coc23)c1` gave TDP1 cell CPT 11.6µM* and DT40 TDP1 no CPT 16.4µM*.
Screening Cc1sc(NC(=O)c2ccco2)c(CN2CCN(c3ccc(F)cc3)CC2)c1C returned RORg inh 32.4%, ALOX12 inh -24.5%, TDP1 cell CPT 20.6µM*, ELG1 repair inh 11.6%, DT40 TDP1 no CPT 11.6µM* and Gal4-VP16 FLuc 22.6%.
Screening O=C(Cc1ccccc1F)N1CCC2(CC1)CN(C1CCC1)CC2CO (stereo not drawn) returned ALOX12 inh 82.5%.
For Cc1ccccc1-c1nc(CN2CCC(C(=O)O)CC2)c(C)o1 the results were RORg inh -7.1%, ALOX12 inh 13.1%[57.4 µM], TDP1 cell CPT 6.0%, ELG1 repair inh 7.1%, DT40 TDP1 no CPT -6.8% and Gal4-VP16 FLuc 2.6%.
CCCCC(CC)CN1CN(CC(CC)CCCC)CC(C)(N)C1 (stereo not drawn) was read as RORg inh -5.6%, ALOX12 inh 0.2%, TDP1 cell CPT 0.164µM*, DT40 TDP1 no CPT 0.231µM* and Gal4-VP16 FLuc -2.6%.
Cc1ccc(C2Nc3cccc4cccc(c34)N2)s1 was read as RORg inh -19.5%, ALOX12 inh inconclusive, TDP1 cell CPT inconclusive, ELG1 repair inh 22.1%, DT40 TDP1 no CPT 18.4µM* and Gal4-VP16 FLuc -19.9%.
Screening COCCn1c(=S)[nH]c2ccc(N(C)C)cc2c1=O returned RORg inh 15.8µM*, ALOX12 inh -18.6%, TDP1 cell CPT -2.7%, ELG1 repair inh -1.0%, DT40 TDP1 no CPT -5.0% and Gal4-VP16 FLuc inconclusive.
`CCOC(=O)CSc1nnc2n1C(C)(C)Cc1ccccc1-2` gave RORg inh -16.7%, ALOX12 inh -10.1%, TDP1 cell CPT 7.8%, ELG1 repair inh 2.3%, DT40 TDP1 no CPT -1.7% and Gal4-VP16 FLuc -4.7%.
Nn1c(SCC(=O)Nc2ccc3c(c2)OCO3)nnc1-c1ccccc1 was read as RORg inh inconclusive, ALOX12 inh 18.0%, TDP1 cell CPT -9.4%, ELG1 repair inh 15.1%, DT40 TDP1 no CPT 0.9% and Gal4-VP16 FLuc 5.7%.
Screening CC1Cc2nc(SCC(=O)Nc3ccc4c(c3)OCO4)n(CCc3ccccc3)c(=O)c2S1 (stereo not drawn) returned RORg inh inconclusive, ALOX12 inh -10.6%, TDP1 cell CPT inconclusive, ELG1 repair inh 13µM*, DT40 TDP1 no CPT inconclusive and Gal4-VP16 FLuc -14.2%.
`Cc1ccc(NC(=O)C(Cc2ccccc2)NC(=O)OCc2ccccc2)cc1C` (stereo not drawn) gave RORg inh -12.5%, ALOX12 inh -28.3%, TDP1 cell CPT inconclusive, ELG1 repair inh -17.2%, DT40 TDP1 no CPT 23.1µM* and Gal4-VP16 FLuc inconclusive.
O=C(CC1CCCC1)Nc1ccc2c(c1)-c1ccccc1C2 was read as ALOX12 inh 8.9%.
